Screens deposited in PubChem BioAssay by National Center for Advancing Translational Sciences (NCATS).
Shiga toxin inh – Shiga toxin inhibition | Vero cells, Shiga toxin protein synthesis inhibition reporter | inhibition, % at 38.7 µM | actives 9.2% (n = 290,000) | AID 2315; in the data active = inhibition mostly above about 28%, no sharp cut-off; inactive = mostly below about 43%; also: 0% is about no effect
Cycloheximide cs – counter-screen for Shiga toxin inhibitors: cycloheximide protein synthesis inhibition; cell reporter, cycloheximide protein synthesis inhibition counterscreen; max response, %; actives 12% (n = 300,000); AID 2314; in the data active = max response mostly above about 13%, no sharp cut-off; inactive = mostly below about 14%; also: read at 38.3 µM for the half of the compounds with a filed dose; 0% is about no effect
AmpC inh detg – AmpC beta-lactamase inhibition with detergent present | P00811 | AmpC hydrolysis of nitrocefin, absorbance 480 nm, 0.01% Triton | Potency, µM (series often up to 114 µM), inactives show at the top dose activity change, negative = inhibition, actives largely listed as inhibitors | actives 0.041% (n = 370,000);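 also: potency is read from the fitted curve at half-maximal effect; 0% = no-compound wells and -100% = no-enzyme wells; nearly all actives have a fitted effect of over 25% in size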
Target sequence (P00811 whole entry, looked up): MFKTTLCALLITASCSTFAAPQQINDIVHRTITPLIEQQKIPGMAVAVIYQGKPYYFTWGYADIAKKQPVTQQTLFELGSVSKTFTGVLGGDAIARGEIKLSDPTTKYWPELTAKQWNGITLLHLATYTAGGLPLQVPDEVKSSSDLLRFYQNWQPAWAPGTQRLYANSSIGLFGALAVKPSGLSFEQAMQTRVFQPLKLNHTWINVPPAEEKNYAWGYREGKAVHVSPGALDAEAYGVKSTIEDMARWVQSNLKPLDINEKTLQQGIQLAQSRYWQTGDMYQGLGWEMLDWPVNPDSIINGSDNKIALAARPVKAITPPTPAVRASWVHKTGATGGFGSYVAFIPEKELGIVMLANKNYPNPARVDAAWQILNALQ
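20 mM phosphate pH 7.0 + 0.01% (detergent screen) or 0.0001% Triton X-100; 5.3 nM AmpC reagent; cpd preinc 15 min RT; nitrocefin (800 uM stock) to start; A480 q20 s × 4 min; Activity was normalised to no-enzyme and no-compound control wells.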
AmpC no deterg – AmpC beta-lactamase inhibition without detergent; P00811; AID 485341; actives 0.52% (n = 330,000); Potency, µM (titrated, usually from 57.1 µM), without a hit: top-dose activity change, negative = inhibition, actives largely listed as inhibitors; AmpC nitrocefin hydrolysis, absorbance 480 nm, 0.0001% Triton;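 also: potency is read from the fitted curve at half-maximal effect; plate controls were no compound for no effect and no enzyme for full effect; nearly all actives have a fitted effect of over 20% in size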
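20 mM phosphate pH 7.0 + 0.01% (detergent screen) or 0.0001% Triton X-100; 5.3 nM AmpC reagent; cpd preinc 15 min RT; nitrocefin (800 uM stock) to start; A480 q20 s × 4 min; Activity was normalised to no-enzyme and no-compound control wells.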
NS1 inh – influenza NS1 inhibition; Potency, µM (titrated, usually from 46.1 µM), for inactives: at the highest dose activity, positive = more growth; actives 0.4% (n = 270,000); calls by dose curve; also: potency is read from the fitted curve at half-maximal effect; actives are rising curves; nearly all actives have a fitted effect of over 50% in size
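Read-out: OD600 growth recovery of NS1-expressing budding yeast. Cells grown overnight at 30C in -URA glucose medium, washed, resuspended and diluted 1:100 in 2% galactose assay medium, pH 6.0. Same strain lacking NS1 served as positive control.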
Numbers without * were called inactive; ? = inconclusive; · = not tested or not shown; + = active, no number. Shown is part of a subset that was picked to be rich in hits. Unless noted, calls follow the shape of the dose curve; as a rule, active = well fitted curve in the direction sought with a large enough effect; inconclusive = small, poorly fitted or top-dose-only effect, or another doubt; inactive = no such curve, though single readings can be large; an effect the other way counts as inactive or inconclusive.

SMILES	Shiga toxin inh	Cycloheximide cs	AmpC inh detg	AmpC no deterg	NS1 inh
Cc1cc(-c2ccc(S(=O)(=O)Nc3cc(Cl)ccc3C)s2)on1	·	·	3.0%	·	·
Cc1ccc(Oc2ncnc3sccc23)cc1	90.5*	55.0*	?	25.1%	11.4%
Cc1ccccc1N=Cc1cccc(O)c1O	7.0	7.6	?	-47.8%	-45.9%
COC(=O)CN(C)C(=O)c1ccc2nc(Cc3cccc(Cl)c3)oc2c1	·	50.8*	-16.6%	59.0%	-19.8%
C=CCOC(=O)CCCC(=O)NC1CCCCC1	+	8.4	?	-8.7%	-0.4%
CCn1ncc(Br)c1C(=O)Nc1cc(C(=O)OC)ccc1C(=O)OC	37.4*	14.6*	-1.7%	-18.7%	-5.6%
CCOc1ccc(CC(=O)NCCS(=O)(=O)N2CCN(c3ccccc3OC)CC2)cc1	·	·	-5.7%	·	·
O=C(c1noc2c1CCCC2)N1CCN(c2ccccc2)CC1	82.5	20.5*	-3.2%	2.0%	-14.4%
O=[N+]([O-])c1cccc(/C=N\N2CCN(Cc3ccccc3Cl)CC2)c1	20.3	16.1*	?	-27.3%	-3.4%
O=C(NCCCN1CCOCC1)C(=O)N/N=C/c1c(Cl)cccc1Cl	8.1	-0.7	5.2%	-9.5%	-1.9%
CCOc1ccc2nc(NC(=O)CSc3nnnn3C3CCCCC3)sc2c1	49.7*	30.4*	-6.1%	-12.0%	-38.6%
CN(C)c1ccc2c(-c3ccccc3)c3ccc(=[N+](C)C)cc-3oc2c1	-1.6	11.8	·	·	·
Cc1ccccc1NC(=O)Cc1nc(COC(=O)c2ccc(Cl)c(S(N)(=O)=O)c2)cs1	·	·	-15.1%	35.5µM*	·
N#CCC(=O)N/N=C/c1cc([N+](=O)[O-])ccc1N1CCCC1	46.7*	33.1	?	-40.6%	·
CC1=C(C(=O)Nc2cccnc2)C(c2cccc(O)c2)n2nc(SCc3ccccc3)nc2N1 (stereo not drawn)	·	·	5.2%	·	·
c1ccc(CCNc2ncnc3c2cnn3-c2ccccc2)cc1	66.4*	43.9*	1.4%	-25.7%	-48.9%
CCOC(=O)C1CCN(C(=O)C2CCN(S(=O)(=O)c3cccc4cccnc34)CC2)CC1	-9.3	-2.3	-12.0%	35.8%	-11.4%
Cc1ccccc1N(CC(=O)N/N=C/c1ccccc1Cl)C(=O)c1ccccc1	25.2	-0.5	0.4%	-16.9%	6.8%
CCCOc1ccc(-c2cc(C(F)(F)F)c(C#N)c(SCCC(=O)O)n2)cc1	·	·	-1.2%	·	·
Cc1ccc(/C=N/n2c(C)nc3ccccc3c2=O)s1	92.5*	39.6*	5.3%	-4.6%	-7.2%
CN(Cc1ccc(Cl)c(Cl)c1)C(=O)C1=CC=CN2CCS(=O)(=O)N=C12	·	·	-10.4%	-8.8%	·
COc1ccccc1NS(=O)(=O)c1ccc(C(=O)N2CCN(c3ccccn3)CC2)cc1	·	·	·	76.9%	·
O=C(CNS(=O)(=O)c1c(Cl)cccc1Cl)OCC(=O)N1CCN(c2ccccc2)CC1	-6.7	-1.6	5.0%	62.8%	-18.5%
Clc1ccc2c(N3CCOCC3)ccnc2c1	·	-2.1	-10.6%	-1.3%	2.9%
O=S1(=O)C=C(SCc2ccc(Cl)c(Cl)c2)Nc2ccccc21	-12.1	6.8	1.1%	17.8µM*	-3.8%
SMILES	Shiga toxin inh	Cycloheximide cs	AmpC inh detg	AmpC no deterg	NS1 inh
CCn1c(=O)cc(SCC(=O)Nc2ccc3c(c2)OCO3)c2ccccc21	24.9	9.9*	-14.3%	-13.7%	-23.5%
COc1ccc(-c2nc(CC(=O)O)cs2)cc1OC	-12.2	-0.9	-5.7%	-8.7%	-5.3%
CCOc1ccc(CNC(=O)c2ccc3nc(C(C)C)oc3c2)cc1	·	·	0.6%	·	·
CCOc1ccc(OCCOc2ncnc3ccccc23)cc1	68.1	41.4*	?	-8.2%	0.3%
COC(=O)c1ccccc1NC(=O)c1noc2c1CSc1ccccc1-2	·	·	0.6%	·	·
C[C@H](NC(=O)[C@@H]1Cc2ccccc2CN1)C(=O)Nc1ccc2c(c1)OCCO2	51.0*	36.2*	1.5%	-12.2%	-1.6%
CCOc1ccc(/C=N/NC(=O)c2ccoc2C)cc1OC	76.7*	78.5*	1.6%	-8.0%	-21.1%
Cc1cccc(Cl)c1OCCCN1CCOCC1	48.9*	21.4*	-3.0%	6.8%	-2.5%
COC(=O)c1ccc(SCc2cnc(Cl)s2)cc1	130.1*	30.0*	7.2%	-19.3%	-133.8%
COc1cccc(NC(=O)c2ccc3c(c2)OCO3)c1	63.4*	31.6*	-9.7%	-19.1%	-11.7%
